Screening data: PubChem BioAssay, several laboratories
MIN6 prolif-1: MIN6 beta-cell proliferation induction; 330,000 compounds, 0.29% hits; proliferation, % at 10 µM; MIN6 cells proliferation, ATPlite luminescence, 48 h; cells starved in 0.2% serum; 100% = growth in 10% serum; AID 2380;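 active means compounds whose signal lies at least 3.5 SD above the mean of all wells on their plate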;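 further: 0% = DMSO-treated cells in low-serum medium and 100% = 10% serum control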
GASC-1 inh: inhibitors of human GASC-1 (JMJD2C) demethylase | 330,000 compounds, 0.069% hits | inhibition, % at 2.35 µM | GST-JMJD2C(1-420) H3K9me3 demethylation, DELFIA europium | Q9H3R0;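 active means more than half of a compound's replicate wells show inhibition beyond 50%, single wells judged on their own value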;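 further: signal counts dimethyl H3K9 product captured on neutravidin plate; 0% = median of DMSO wells and 100% = 0.3 times that DMSO median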
Target sequence (Q9H3R0 1-420 limits assumed): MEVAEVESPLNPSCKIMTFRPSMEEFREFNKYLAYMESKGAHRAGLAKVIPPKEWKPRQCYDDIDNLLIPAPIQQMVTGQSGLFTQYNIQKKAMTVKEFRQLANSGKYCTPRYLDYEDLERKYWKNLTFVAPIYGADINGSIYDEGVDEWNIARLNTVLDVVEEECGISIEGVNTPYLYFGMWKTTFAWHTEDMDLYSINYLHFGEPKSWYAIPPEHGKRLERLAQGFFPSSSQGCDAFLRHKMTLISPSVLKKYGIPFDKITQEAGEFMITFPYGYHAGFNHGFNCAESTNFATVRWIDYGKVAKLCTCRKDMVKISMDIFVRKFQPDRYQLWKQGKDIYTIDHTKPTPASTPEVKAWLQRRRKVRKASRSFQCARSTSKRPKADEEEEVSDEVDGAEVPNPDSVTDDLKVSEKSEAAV
PfM18AAP inh: PfM18AAP enzyme inhibition; recombinant PfM18AAP, H-Glu-NHMec fluorogenic cleavage; inhibition, % at 7.35 µM; 290,000 compounds, 1.2% hits;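 active means inhibition above the campaign mean inhibition over all tested compounds plus 3 SD, cut at about 28% in these data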;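 further: 0% = plate median of test compound wells and 100% = 2 mM ZnCl2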
Granule exo inh: blocks lytic granule exocytosis | TALL-104 LAMP-1 surface exposure, flow cytometry; cells stimulated with thapsigargin and PMA | AID 651702 | inhibition, % at 10 µM | 360,000 compounds, 0.66% hits;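 active means inhibition above about 55%, limit read from the data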
SMARCA2 act: increases SMARCA2 function in MMTV reporter cells. MG213 cells, MMTV-luciferase reporter, dexamethasone, overnight. 370,000 compounds, 1% hits. AID 652017. activation, % at 9.1 µM; in the data active means activation above about 7.8%;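 further: 0% = vehicle wells and 100% = reference activator wells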
ALR inh: inhibitors of human sulfhydryl oxidase ALR | 290,000 compounds, 3.8% hits | inhibition, % (no concentration beside the values) | purified ALR, DTT oxidation, H2O2 HRP-luminol luminescence | P55789;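 active means mean replicate inhibition above about 79%, with every replicate also reaching it, limit read from the data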
Target sequence (P55789 whole entry, looked up): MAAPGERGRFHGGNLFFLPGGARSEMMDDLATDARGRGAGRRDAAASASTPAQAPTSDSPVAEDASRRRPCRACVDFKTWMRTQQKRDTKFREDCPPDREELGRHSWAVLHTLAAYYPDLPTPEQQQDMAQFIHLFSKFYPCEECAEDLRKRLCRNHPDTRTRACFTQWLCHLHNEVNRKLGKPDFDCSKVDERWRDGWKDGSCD
MIN6 prolif-2: MIN6 beta-cell replication induction, confirmed | MIN6 beta-cell proliferation, ATPlite luminescence, 48 h; cells kept in 0.2% serum; scaled between 0.2% and 10% serum | proliferation increase, % at 50 µM | shares compounds with MIN6 prolif-1 | 920 tested, under 10 active | AID 463095;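 active means proliferation increase above 40% at any of the four tested concentrations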
Granule exo CP1: blocks lytic granule exocytosis | TALL-104 cells, LAMP-1 externalization, flow cytometry; stimulated with PMA plus thapsigargin | AID 651954 | 1,500 compounds, 11% hits | inhibition, % at 10 µM | shares compounds with Granule exo inh; in the data active means inhibition above about 60%;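 further: 0% = stimulated vehicle wells and 100% = unstimulated wells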
SMARCA2 conf: confirmation of SMARCA2 (BRM) function activators; shares compounds with SMARCA2 act; MG213 cells, MMTV-luciferase with dexamethasone, luminescence, overnight; MG213 cells expressing E1A, Rb sequestered; DMSO wells 0%, reference activator 100%; activation, % at 9.1 µM; 3,500 compounds, 30% hits;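 active means activation above its plate's cutoff, the mean activation of tested wells plus 3 SD, cut at about 7.9% in these data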
VP16 Luc act: activates GAL4-VP16 luciferase, flagging SMARCA2 activator hits. HEK293 GAL4-VP16 pG5luc reporter, luciferase luminescence; scaled: DMSO wells 0%, SAHA wells 100%. AID 686939. shares compounds with SMARCA2 act. 3,500 compounds, 41% hits. activation, % at 9.1 µM;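 active means activation above the solvent-only control well mean plus 3 SD, averaged across control plates, cut at about 5.2% in these data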
* = called active by the depositor; x = no result given. Hits are enriched below; roughly 5.4% of the tested compounds scored in any of these assays.

SMILES	MIN6 prolif-1	GASC-1 inh	PfM18AAP inh	Granule exo inh	SMARCA2 act	ALR inh	Granule exo CP1	others
O=C(CCN1C(=O)COc2ccccc21)NCCN1CCN(c2ccccc2F)CC1	6.7*	5.8	1.6	-2.0	8.7*	x	x	MIN6 prolif-2=-2.1;SMARCA2 conf=-1.1;VP16 Luc act=1.9
COc1ccc(OC)c(Nc2cc(C)nc3ccc(C)cc23)c1	0.9	0.0	x	55.9*	-0.6	9.0	-11.7
CCN(CC)CCNc1ncnc2c1sc1nc(N3CCCC3)c3c(c12)CC(C)(C)OC3	-6.5	-6.5	6.3	56.5*	8.3*	x	0.9	SMARCA2 conf=4.5;VP16 Luc act=0.5
COC(=O)c1cc(-c2ccc(Oc3ccccc3)cc2)c(=O)n2c1CCC2	x	x	x	x	-0.4	x	x
CN(C)CCNC(=O)c1cccc2nc3c(ccc4ccccc43)nc12	x	x	x	62.1*	18.7*	x	42.9	SMARCA2 conf=31.5*;VP16 Luc act=3.9
O=C(Nc1ccc2nc(-c3cccnc3)[nH]c2c1)C1CCCCC1	-2.9	13.2	-1.2	-2.7	0.4	1.9	x
CN1CCN(Cc2nc3ccccc3c(=O)n2Cc2nc(-c3ccc([N+](=O)[O-])cc3)cs2)CC1	0.0	-7.4	-1.1	74.7*	17.2*	2.0	97.1*	SMARCA2 conf=43.8*;VP16 Luc act=1.9
C[C@H](CO)N1C[C@H](C)[C@@H](CN(C)S(C)(=O)=O)Oc2ccc(NC(=O)Nc3ccccc3)cc2C1=O	-3.3	20.0	x	2.6	1.0	1.8	x
COc1ccc(OC)c(S(=O)(=O)N2CCCC(C(=O)N3CCN(Cc4ccccc4)CC3)C2)c1 (stereo unspecified)	x	x	x	x	-6.8	x	x
CCCOc1ccc(Cl)cc1/C=C1/C(=O)ON=C1C	-3.2	-17.2	16.1	-6.5	-2.8	30.8	x
CC(=O)Nc1ccc(S(=O)(=O)NC(=O)C23CC4CC(CC(C4)C2)C3)cc1	7.5*	-8.7	4.5	-4.2	-1.4	4.7	x	MIN6 prolif-2=-1.8
CC(=O)Nc1ccc2sn(-c3ccccc3)c(=O)c2c1	x	x	x	59.8*	17.3*	x	93.9*	SMARCA2 conf=8.8*;VP16 Luc act=0.9
COCCn1c(C)cc(C(=O)COC(=O)c2ccc([N+](=O)[O-])o2)c1C	-2.9	0.2	6.6	17.4	2.5	-20.6	x
Clc1cccc(Cl)c1C1Nc2cccc3cccc(c23)N1	-3.8	-3.1	3.9	85.3*	-2.8	-20.5	46.0
CCOC(=O)C[C@H]1c2cc(F)ccc2S(=O)(=O)N1c1ccccc1	-4.8	29.7	x	-3.9	0.5	3.7	x
c1ccc(COc2ccc(-c3cc4nc(NCCCn5ccnc5)ccn4n3)cc2)cc1	x	x	x	72.1*	0.3	x	99.1*
Cc1nnc(SCC(=O)Nc2ccc(O)cc2)c2ccccc12	2.9	-30.1	-0.2	0.7	-1.3	0.4	x
O=C(CCCCCN1C(=O)C2C3C=CC(C3)C2C1=O)N1CCN(c2ncccn2)CC1 (stereo unspecified)	x	x	x	x	-5.1	x	x
COc1cc(C(=O)N/N=C/c2ccc(OC(=O)c3ccccc3)c(OC)c2)ccc1O	-5.6	-3.9	-3.0	6.6	0.1	-2.4	x
COC(=O)c1ccccc1S(=O)(=O)N1CCC(C(=O)OCC(=O)NCC(F)(F)F)CC1	-3.5	-3.3	0.6	95.5*	-1.8	-10.0	-5.9
COc1ccc(C2CC(c3ccccc3)=NN2c2ccc(N)cc2)cc1 (stereo unspecified)	-3.1	7.6	7.4	11.6	5.1	-5.6	x
FC(F)(F)c1cccc(N2CCN(C3=Nc4ccccc4Sc4ccccc43)CC2)c1	x	x	x	x	-2.0	x	x
COc1ccc(C(CNC(=O)CCNC(=O)c2ccc(Br)cc2)N2CCOCC2)cc1 (stereo unspecified)	11.9*	0.4	x	-3.9	3.0	4.0	x	MIN6 prolif-2=-1.6
Cc1ccc2nc(-c3ccc(NC(=O)CNC4CC4)cc3)sc2c1	x	-30.8	3.8	74.2*	10.9*	x	27.6	SMARCA2 conf=8.5*;VP16 Luc act=10.3*
O=S(=O)(c1ccc(SCCO)nc1)N1CCOCC1	-2.1	4.2	x	59.8*	-0.4	-3.9	-10.0
SMILES	MIN6 prolif-1	GASC-1 inh	PfM18AAP inh	Granule exo inh	SMARCA2 act	ALR inh	Granule exo CP1	others
O=C(Nc1ccc(F)cc1)OCc1cn(Cc2cc(F)cc(F)c2)nn1	x	x	x	x	-1.7	x	x
C(=C\c1nc(N2CCCCCC2)c2ccccc2n1)/c1ccccc1	0.0	1.2	1.1	58.2*	9.3*	4.0	32.0	SMARCA2 conf=2.3;VP16 Luc act=3.3
CC(C)C[C@H]1COc2cc(N3CCC[C@@H]3CO)ccc2S(=O)(=O)N1	x	x	x	-8.5	3.9	x	x
COc1ccc(Br)cc1CN(C)C(=O)CNC(=O)c1ccc2ccccc2c1	0.0	1.6	5.2	57.5*	-0.3	x	-5.0
CCOC(=O)[C@@]12CCCC=C1N(CCc1ccc(Cl)cc1)C(=O)[C@H]2CC(=O)N1CCC(c2ccccc2)CC1	x	x	x	x	-1.0	x	x
CCOc1ccc(OCCCC(=O)N(C)CC(=O)Nc2ccc(N3CCOCC3)cc2)cc1	-3.9	64.5	x	-1.4	-2.0	5.2	x
CC1(C(=O)NCc2ccco2)CCN1C(=O)C1(c2ccccc2)CC1 (stereo unspecified)	x	x	x	-11.9	-2.3	x	x
COC(=O)[C@@H](N[C@H](/C=C/c1ccccc1)[C@@H](O)Cc1ccccc1)C(C)C	x	x	x	x	1.3	x	x
COC(=O)c1sccc1NC(=O)c1c(Cl)cnn1C	9.0*	6.7	-3.1	-1.2	-1.0	-4.7	x	MIN6 prolif-2=0.9
Cc1ccc(NC(=O)Cn2ncn3c(cc4ccccc43)c2=O)cc1F	-5.1	-0.8	-2.4	106.0*	-3.1	-1.2	-14.6
c1ccc(-c2cc3nc(NCC4CC4)nc(NCC4CCCCC4)c3s2)cc1	x	x	x	57.0*	-5.1	x	31.9
CN1CCN(c2ccc(NC(=O)c3ccc(-c4ccc(Cl)cc4)o3)cc2)CC1	-7.1	-5.3	0.0	73.2*	9.1*	29.2	90.9*	SMARCA2 conf=6.7;VP16 Luc act=0.2
CCOCCCNC(=O)CCCn1nc(C)n2c(cc3sccc32)c1=O	-3.2	2.4	0.4	8.2	1.5	x	x
COc1ccc(Cl)cc1N(C(=O)c1ccco1)C(C(=O)NC1CCCC1)c1ccco1 (stereo unspecified)	3.9	-3.3	3.0	64.3*	-1.9	x	-14.6
